# DT40 TDP1 CPT: qHTS for Inhibitors of human tyrosyl-DNA phosphodiesterase 1 (TDP1): qHTS in cells in presence of CPT. 420,000 tested, 12% active. Potency, µM (highest dose often 46.2 µM), inactives show at the highest dose activity change, negative = growth inhibition, hits mostly inhibitors. AID 686979, 2013. chicken DT40 Tdp1-/-;hTDP1 cells + 20 nM CPT, ATP luminescence, 48 h; further: potency means the concentration at half of the fitted maximal effect; nearly all actives have a fitted effect of over 55% in size
#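 Chicken DT40 Tdp1-/- cells complemented with human TDP1, 400 cells/well, exposed to compounds plus 20 nM camptothecin for at least 48 h at 37 C; viability read as ATP content by CellTiter-Glo luminescence.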
# IL1B secr inh: qHTS for Inhibitors of Inflammasome Signaling: IL-1-beta AlphaLISA Primary Screen. THP-1 LPS/ATP IL-1B secretion, AlphaLISA, 16 h; hits give low values. activity change, % at 57.5 µM. 360,000 tested, 4.7% active; in the data active means activity change below about -50%; inconclusive means mostly about -30% to -49%
#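 Secreted IL-1B measured by AlphaLISA bead assay after 16 h compound exposure of THP-1 cells; compounds (final up to 57.5 uM) added 1 h before LPS (250 ng/mL) and ATP (1.25 mM) stimulation; lower signal means less secretion.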
# TDP1 cell noCPT: qHTS for Inhibitors of human tyrosyl-DNA phosphodiesterase 1 (TDP1): qHTS in cells in absence of CPT | DT40 Tdp1-/- hTDP1 cells, no CPT, ATP luminescence, 48 h | Potency, µM (top dose mostly 46.2 µM), without a hit: top-dose activity change, negative = growth inhibition, actives largely listed as inhibitors | 420,000 tested, 15% active | AID 686978, 2013; further: potency means the concentration at half of the fitted maximal effect; nearly all actives have a fitted effect of over 55% in size
#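 Chicken DT40 Tdp1-/- cells complemented with human TDP1, screened without camptothecin (DMSO vehicle only), 400 cells/well. Compounds pin-transferred, cells incubated at 37 °C for at least 48 hr. Growth read as ATP-dependent luminescence (CellTiter-Glo, 30 min at RT).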
# HT1080 IDH1KD tx: qHTS for induction of synthetic lethality in tumor cells producing 2HG: qHTS for the HT-1080-IDH1KD cell line; HT-1080 IDH1 knockdown viability, ATP luminescence, 48 h; Potency, µM (highest dose often 46.1 µM), for the others: at the top dose activity, negative = toxicity, most hits filed as cytotoxic; 360,000 tested, 2% active; AID 686971, 2013;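 further: potency means the concentration at half of the fitted maximal effect; 0% = DMSO wells and -100% = cell-free medium wells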
#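 Assay cells: HT-1080 with IDH1 knockdown, 750 per well, RPMI/5% FBS. Exposure: 48 h at 37 °C following 2 h pre-incubation. Read: CellTiter-Glo luminescence; fitted concentration-response, curve class assigned.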
# HT1080NT lethal: qHTS for induction of synthetic lethality in tumor cells producing 2HG: qHTS for the HT-1080-NT fibrosarcoma cell line; HT-1080-NT fibrosarcoma viability, CellTiter-Glo ATP luminescence, 48 h; Potency, µM (series often up to 46.1 µM), without a hit: at the highest dose activity, negative = less viability, usual class: cytotoxic; 360,000 tested, 1.6% active;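 further: NT is the 2HG producing partner of a matched IDH1 knockdown line; potency means the concentration at half of the fitted maximal effect; 0% = DMSO-treated cells and -100% = media-only wells without cells; nearly all actives have a fitted effect of over 55% in size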
#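 Compounds were tested in concentration-response format on HT-1080-NT cells for 48 hours at 37 degrees C. Cell viability came from CellTiter-Glo luminescence; curves were classified by r2, response magnitude and activity.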
# Numbers without * were called inactive; ? = inconclusive; . = not tested or not shown. Only some compounds are listed: those with a hit (about 19% of all), similar ones and a draw of the others. Unless noted, the call rests on the fitted dose curve; in most records, active means well fitted curve in the direction sought with a large enough effect; inconclusive means small, poorly fitted or top-dose-only effect, or another doubt; inactive means no such curve, though single readings can be large; an effect the other way counts as inactive or inconclusive. Unless noted, on the % scale 0 is the no-effect control and ±100 the full control effect.
SMILES,DT40 TDP1 CPT,IL1B secr inh,TDP1 cell noCPT,HT1080 IDH1KD tx,HT1080NT lethal
COC(=O)c1cccc(Nc2nc3ccccc3nc2C)c1,18µM*,13,?,?,-26%
COc1ccc(-c2nsc(NC(=O)C(C)Oc3ccc(Cl)c(C)c3)n2)cc1 (stereo unspecified),23µM*,.,?,.,.
CCCN1Cc2cccc(C(=O)N3CCN(c4cc(Cl)ccc4C)CC3)c2C1=O,?,?,13µM*,-4%,-7%
CC(C)[C@@H]1CC[C@@H](C)C[C@H]1OC(=O)c1ccccc1O,7%,.,-1%,.,.
N#Cc1cccc(S(=O)(=O)NNC(=O)C23CC4CC(CC(C4)C2)C3)c1,-15%,18,-27%,-2%,1%
CC1CN(S(=O)(=O)c2cccc(C(=O)N(CCc3ccccc3)Cc3ccccc3)c2)CC(C)O1 (stereo unspecified),7.3µM*,-23,5.8µM*,-26%,-8%
COc1cc2nc(NCC3CCCO3)n3nc(-c4cccnc4)nc3c2cc1OC (stereo unspecified),9.2µM*,-20,21µM*,10%,9%
CCOC(=O)C(C)N1C(=O)S/C(=C/c2ccc3c(c2)n(C)c(=O)n3C)C1=O (stereo unspecified),?,-27,?,4%,6%
O=C(O)COCC(=O)NCc1csc2ccccc12,-1%,8,9%,19%,14%
CCOC(=O)[C@]12CCCC=C1N(Cc1ccccc1)C(=O)[C@H](CC(=O)N1CCOCC1)C2,12%,10,7%,2%,13%
CC1CCN(C(=O)CSc2nc3c([nH]c4ccccc43)c(=O)n2-c2ccccc2)CC1,-9%,.,10%,.,.
COc1ccc([C@H]2CC(=O)C=C(c3ccccc3)C2)cc1,-5%,-8,?,3%,-11%
CC1CCCC(NC(=O)c2ccc3c(=O)n(CC4CCCO4)c(=O)[nH]c3c2)C1C (stereo unspecified),?,-25,18µM*,-2%,-5%
Cc1c(C(=O)O)sc2nc3n(c(=O)c12)CCC3,-28%,-3,?,22%,13%
O=C(c1cccnc1Cl)N(Cc1ccccc1)Cc1ccccc1,?,-67*,9.2µM*,-6%,0%
COc1cc(C(=O)NCC(=O)NCCN2C(=O)S/C(=C\c3ccccc3Cl)C2=O)cc(OC)c1OC,18µM*,-1,18µM*,-9%,-2%
COc1ccc(NC(=O)CN(C)C(=O)CN2C(=O)NC3(CCCC3)C2=O)cc1,-19%,0,?,0%,-7%
CCN1CCN(C(=O)c2ccc3c(c2)N(Cc2ccccc2F)C(=O)c2ccccc2S3(=O)=O)CC1,-2%,8,?,1%,9%
O=C(CC1N=C2c3ccccc3N=C(SCc3ccccc3F)N2C1=O)NCc1cccs1 (stereo unspecified),?,.,18µM*,.,.
CC(C)NC(=O)c1ccc2c(c1)N(Cc1cccc(Cl)c1)C(=O)c1ccccc1S2=O (stereo unspecified),21µM*,.,?,.,.
N/C(Cc1ccc([N+](=O)[O-])cc1)=N\OC(=O)c1cccc(Br)c1,15µM*,-5,?,7%,0%
CCOc1ccc(S(=O)(=O)Nc2cc3c(C(=O)OC)c(COC)oc3c3ccccc23)cc1,5.2µM*,.,3.7µM*,.,.
COc1cccc(C(=O)N(CN2CCCC2=O)c2ccccc2OC)c1,-19%,14,-15%,4%,-6%
COCCCNC(=O)/C(C#N)=C/c1ccc(OCC(=O)O)c(OC)c1,-2%,-3,-11%,?,12%
CCOC(=O)c1cc(CC)sc1NC(=O)c1cc([N+](=O)[O-])ccc1N1CCOCC1,3.7µM*,72,1.3µM*,?,?
SMILES,DT40 TDP1 CPT,IL1B secr inh,TDP1 cell noCPT,HT1080 IDH1KD tx,HT1080NT lethal
C[C@@H]1[C@H]2CCCC[C@H]2CN(C(=O)OC(C)(C)C)[C@@H]1c1cn(Cc2ccccc2)c2ccc(F)cc12,?,9,16µM*,-5%,10%
CN(c1ccccc1)S(=O)(=O)c1ccc(C(=O)Nc2nnc(-c3ccco3)o2)cc1,15µM*,22,21µM*,?,-15%
CN(C)c1ccc(-c2nc(-c3cc4cc(Cl)ccc4oc3=O)cs2)cc1,9%,.,-15%,.,.
C[C@@H](OC(=O)c1[nH]cnc1C(=O)NCc1ccc(CNC(=O)OC(C)(C)C)cc1)c1ccccc1,21µM*,-21,16µM*,?,?
COc1ccc(Br)cc1CN(C)C(=O)c1ccccc1OCc1c(C)noc1C,?,-65*,16µM*,3%,7%
CC(=O)c1cccc(Nc2cc(C)nc3ccccc23)c1,?,50,-16%,-10%,-5%
CN(c1ccc(Cl)cc1)c1cc(=O)n(C)c2ccccc12,13µM*,2,?,?,?
COc1ccc(C(=O)/C=C2/c3ccccc3CC(C)(C)N2C)cc1,5.2µM*,7,5.2µM*,6.3µM*,6.3µM*
COc1ccc2c(=O)c3c(=O)n(CCc4ccccc4)c(C)nc3oc2c1,12%,.,-20%,13%,11%
CCc1nnc(SC(CC)C(=O)Nc2cc(C)ccc2C)c2cc3occc3n12 (stereo unspecified),18µM*,.,15µM*,.,.
CCOC(=O)c1c(NC(=O)C(NCCN(C)C)c2ccccc2)sc2c1CCCC2 (stereo unspecified),0.65µM*,-108*,2.1µM*,18µM*,?
COc1ccc(-c2cn3c(n2)sc2cc(C(=O)Nc4ccc(C)cc4C)ccc23)cc1,-30%,.,?,.,.
CC1CC(C)CN(CCCNC(=O)c2ccc3c(c2)N(Cc2ccccc2)C(=O)c2ccccc2S3=O)C1 (stereo unspecified),?,?,?,-15%,-1%
COc1ccc(C(=O)N(Cc2cc(OC)c(OC)c(OC)c2)c2ccccn2)cc1,?,.,21µM*,.,.
CC(CCc1ccccc1)NC(=O)CCNC(=O)c1ccccc1Cl (stereo unspecified),-1%,13,-25%,0%,-2%
Cc1cccc(NC(=S)N/N=C/c2cccc([N+](=O)[O-])c2)c1,?,15,?,6%,7%
O=C(C[C@H]1C=C[C@@H](NS(=O)(=O)c2ccccc2)[C@@H](CO)O1)NCc1ccc(Cl)c(Cl)c1,?,-10,18µM*,-6%,-14%
COc1ccc(N(CC(=O)Nc2ccc3c(c2)OCO3)S(C)(=O)=O)c(OC)c1,-22%,1,0%,-7%,-6%
Cc1cccc(C)c1NC(=O)CN(C)C(C)C(=O)Nc1ccccc1-c1ccccc1 (stereo unspecified),?,-6,-23%,8%,-2%
O=C(NCc1ccccc1Cl)c1cc2cccc3c2n1CCS3,23µM*,.,?,.,.
O=C1NC(c2cccc(Cl)c2)Oc2ccccc21 (stereo unspecified),1%,-8,4%,18%,10%

# Assay outcomes from PubChem BioAssay.
